HCV inhibitor = blocks hepatitis C virus | Huh7.5.1 HCVcc-Cre infection, luciferase reporter, 44 h | actives 3.4% (n = 340,000) | Potency, µM (doses to about 41.8 µM), for the others: at the top dose activity change, negative = inhibition, usual class: inhibitors; active = well fitted inhibition curve with a large enough effect; inconclusive = small, poorly fitted or top-dose-only effect, or another doubt; inactive = no such curve, though single readings can be large or run the other way; also: potency is read from the fitted curve at half-maximal effect; % is scaled to controls: 0 for no effect and ±100 for the full control effect
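Whole-lifecycle infectious HCVcc-Cre system; cells 1,000/well, compound then virus (~0.5 moi) added 4 h after plating, 44 h culture. Luciferase read 15 sec following 15 min substrate incubation, room temp.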
LASV entry inh = blocks Lassa virus binding to or entry into cells; Potency, µM (highest dose often 37.9 µM), for inactives: at the highest dose activity change, negative = inhibition, usual class: inhibitors; actives 1.2% (n = 300,000); Lassa virus pseudotype entry inhibition, cell reporter; calls by dose curve; tested in HEK293 cells; also: potency is read from the fitted curve at half-maximal effect; % is scaled to controls: 0 for no effect and ±100 for the full control effect; nearly all actives have a fitted effect of over 50% in size
FMDV inh = blocks foot and mouth disease virus | FMDV antiviral cell-based qHTS | Potency, µM (titrated, usually from 57.9 µM), for the others: top-dose activity change, negative = inhibition, most hits filed as inhibitors | actives 1.2% (n = 410,000) | AID 1159524; calls by dose curve; tested in HEK293T cells; also: read-out not given here; potency is read from the fitted curve at half-maximal effect; % is scaled to controls: 0 for no effect and ±100 for the full control effect; nearly all actives have a fitted effect of over 45% in size
SARS PLP yeast = SARS-CoV PLP inhibition in yeast | AID 485353 | actives 0.19% (n = 330,000) | S. cerevisiae expressing SARS-CoV PLpro, growth rescue | Potency, µM (highest dose often 32.9 µM), inactives show at the highest dose activity, positive = growth rescue, usual class: activators; calls by dose curve; also: potency is read from the fitted curve at half-maximal effect; 0% is about no effect; nearly all actives have a fitted effect of over 55% in size
Marburg entry inh = blocks Marburg virus binding to or entry into cells; Marburg virus pseudotyped entry inhibition, cell reporter; Potency, µM (highest dose often 37.8 µM), inactives show at the highest dose activity change, negative = inhibition, most hits filed as inhibitors; actives 1.8% (n = 300,000); AID 540276; calls by dose curve; tested in HEK293 cells; also: potency is read from the fitted curve at half-maximal effect; % is scaled to controls: 0 for no effect and ±100 for the full control effect
HCMV inh = human cytomegalovirus inhibition; HFF cells, HCMV-luciferase reporter, 72 h; hits give low values; AID 1259415; actives 4.5% (n = 410,000); activity change, negative = inhibition, % at 57.5 µM; in the data active = activity change below about -60%; inconclusive = no clear call, values can overlap the other calls; inactive = above about -39%; also: % is scaled to controls: 0 for no effect and ±100 for the full control effect
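Luciferase read-out from HCMV-luciferase-infected HFFs (MOI 1 PFU/cell) 72 h post infection at 37C; compounds added after 16 h cell attachment; activity normalized between buffer-only basal and Salinomycin (10uM) inhibitor controls.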
* marks the source's active call; other numbers are inactive results; ! = not confirmed by another sample; [ ] = remark or other dose. A selection: hits, their analogues and other compounds. The true share with any hit is near 8%.

What do the screens show for `CCCCn1c(=O)c2oc3ccccc3c2n(CC(=O)Nc2cc(C)ccc2C)c1=O`?
LASV entry inh: 7.3%[46.1 µM]; FMDV inh: -20.7%; HCMV inh: -0.1

How did O=C1NC(=O)N(Cc2ccccc2)C(=O)/C1=C/C=C/c1ccco1 do in these assays?
HCV inhibitor: inconclusive; FMDV inh: 12.6µM*; SARS PLP yeast: -4.5%; HCMV inh: 0.0

Results for CCn1c(C(=O)N2CCCC(C(=O)NCCCc3ccccc3)C2)cc2sccc21 (stereo not drawn) ?
HCV inhibitor: inconclusive; LASV entry inh: -18.4%; SARS PLP yeast: 21.5%; Marburg entry inh: inconclusive; HCMV inh: -70.3*

Results for N[C@@H]1CC[C@@]23CCCN2C(=O)CCC[C@H]3[C@H]1Cc1ccccc1 ?
HCMV inh: -1.6

Results for Cc1cc(NC(=O)Cn2nnc3sc4c(c3c2=O)CCC(C(C)(C)C)C4)no1 (stereo not drawn) ?
HCV inhibitor: 11.2µM*; LASV entry inh: -1.6%; FMDV inh: -14.2%; SARS PLP yeast: -16.9%; Marburg entry inh: -15.8%; HCMV inh: inconclusive

What do the screens show for `CC[N+](CC)(CCCCS(=O)(=O)[O-])CCNP1(=O)C=C(c2ccccc2)OC(c2ccccc2)=C1`?
HCV inhibitor: 6.5%; FMDV inh: 2.7%; SARS PLP yeast: -0.9%; HCMV inh: -70.4*

Results for CCN(CC)C(=O)c1ccc(NC(=O)c2ccc3c(c2)NC(=O)CS3)cc1 ?
HCV inhibitor: -1.1%; LASV entry inh: 3.4%[46.1 µM]; FMDV inh: 1.1%; SARS PLP yeast: 2.7%; Marburg entry inh: 1.2%; HCMV inh: 113.0

What do the screens show for `CCOC(=O)c1ccc(NC(=O)C2CCCN(c3ncnc4onc(-c5ccc(F)cc5)c34)C2)cc1` (stereo not drawn)?
LASV entry inh: 7.1%[46.1 µM]; FMDV inh: -14.8%; HCMV inh: 3.4

How did CC1CCCCN1C(=O)c1ccc2c(c1)N(Cc1ccc(Cl)cc1)C(=O)c1ccccc1S2=O (stereo not drawn) do in these assays?
LASV entry inh: inconclusive; FMDV inh: -3.0%; Marburg entry inh: inconclusive; HCMV inh: -15.0

How did COc1ccc(CCNc2ccc(S(=O)(=O)N3CCCC3)cc2[N+](=O)[O-])cc1 do in these assays?
HCV inhibitor: inconclusive; LASV entry inh: inconclusive; FMDV inh: inconclusive; SARS PLP yeast: 15.2%; Marburg entry inh: -5.5%; HCMV inh: -62.3*

How did Cc1cc(NC(=O)CCCS(=O)(=O)c2nc(-c3cccs3)cc(C(F)(F)F)n2)no1 do in these assays?
HCV inhibitor: 11.2µM*; LASV entry inh: inconclusive; FMDV inh: inconclusive; SARS PLP yeast: 6.2%; Marburg entry inh: inconclusive; HCMV inh: 123.2

How did COc1ccc(N=CC2=C(O)CC(C)(C)CC2=O)cc1 do in these assays?
HCV inhibitor: -3.1%; LASV entry inh: 16.5%; FMDV inh: 24.8%; SARS PLP yeast: 12.6µM*; Marburg entry inh: -14.6%[46.1 µM]; HCMV inh: -9.1

Results for CN(C)C(=O)Oc1c(Cl)cc(Cl)c2ccccc12 ?
HCV inhibitor: -7.9%; LASV entry inh: 7.4%; FMDV inh: -22.2%; SARS PLP yeast: -7.4%; Marburg entry inh: 6.6%; HCMV inh: -71.3*

Results for COC(=O)C(C)(N)Cc1ccc(O)cc1 (stereo not drawn) ?
HCV inhibitor: inconclusive; LASV entry inh: inconclusive; FMDV inh: -17.3%; Marburg entry inh: 2.82µM*!; HCMV inh: -18.2

Results for COc1ccc(NC(=O)CCS(=O)(=O)c2nc(-c3ccc4c(c3)OCO4)cc(C(F)(F)F)n2)cc1OC ?
LASV entry inh: -1.0%[46.1 µM]; FMDV inh: -6.1%; Marburg entry inh: -18.3%[46.1 µM]; HCMV inh: 10.1

What do the screens show for `COC(=O)N1CCC2(CCCN(C(=O)Nc3cccc(F)c3)C2)CC1`?
FMDV inh: -16.0%

How did O=C(NCCc1ccccc1)c1cccc(S(=O)(=O)N2CCCCC2)c1 do in these assays?
HCV inhibitor: -18.3%; LASV entry inh: -34.0%; FMDV inh: 13.2%; SARS PLP yeast: 5.7%; Marburg entry inh: inconclusive; HCMV inh: -33.4

Results for C=C1CCC[C@]2(C)C[C@H]3OC(=O)C(CNC(C)CCCC(C)C)[C@H]3CC12 (stereo partly drawn) ?
HCV inhibitor: inconclusive; LASV entry inh: inconclusive; FMDV inh: -19.2%; SARS PLP yeast: -1.7%; Marburg entry inh: inconclusive; HCMV inh: -67.6*

What do the screens show for `N#C/C(=C/c1ccc(-c2ccc(S(N)(=O)=O)cc2)o1)c1nc2ccccc2s1`?
HCV inhibitor: 4.47µM*; LASV entry inh: inconclusive; FMDV inh: -8.6%; SARS PLP yeast: -2.5%; Marburg entry inh: inconclusive; HCMV inh: inconclusive

What do the screens show for `CCOC(=O)c1ccc(NC(=O)c2csnn2)cc1`?
LASV entry inh: 9.4%[46.1 µM]; FMDV inh: 29.3%; Marburg entry inh: inconclusive; HCMV inh: 33.9

What do the screens show for `COc1cccc(NC(=O)CCc2nc(-c3cc(OC)c(OC)c(OC)c3)no2)c1`?
LASV entry inh: -2.1%[46.1 µM]; FMDV inh: -24.0%; Marburg entry inh: -22.0%[46.1 µM]; HCMV inh: 8.7

How did O=[N+]([O-])c1cccc2nc(-c3ccccc3)c(-c3ccccc3)nc12 do in these assays?
HCV inhibitor: -9.3%; LASV entry inh: -28.2%; FMDV inh: inconclusive; SARS PLP yeast: -1.0%; Marburg entry inh: -3.8%; HCMV inh: -101.3*

How did COC(=O)c1c(NC(NC(C)=O)C(Cl)(Cl)Cl)sc2c1CCCC2 (stereo not drawn) do in these assays?
HCV inhibitor: 11.2µM*; LASV entry inh: -17.9%; FMDV inh: 35.5µM*; SARS PLP yeast: -15.5%; Marburg entry inh: inconclusive; HCMV inh: -5.6

How did CCOc1c(Cl)cc(CNCCc2c[nH]c3ccccc23)cc1OC do in these assays?
HCV inhibitor: 22.4µM*; FMDV inh: -19.3%; SARS PLP yeast: -0.7%; HCMV inh: 10.0

How did CCn1cc(C2=NOC(C(=O)Nc3cccc(C(C)=O)c3)C2)c(C)n1 (stereo not drawn) do in these assays?
HCV inhibitor: 6.31µM*; LASV entry inh: -2.2%; FMDV inh: inconclusive; SARS PLP yeast: 11.6%; Marburg entry inh: -29.8%; HCMV inh: -64.5*

What do the screens show for `CCn1c2ccc(/C(C)=N\O)cc2c2cc(/C(C)=N\O)ccc21`?
HCV inhibitor: 10µM*; LASV entry inh: 0.3%; FMDV inh: -13.6%; SARS PLP yeast: 0.6%; Marburg entry inh: -29.2%; HCMV inh: 5.4

How did COc1cc(=O)n2c(c1C(=O)N(C)Cc1nonc1C)CCN(C(=O)c1cccc(C)c1C)CC2 do in these assays?
FMDV inh: 13.0%

How did O=C(/C=C/c1cccc(Cl)c1)c1ccc([N+](=O)[O-])o1 do in these assays?
HCV inhibitor: 2.51µM*; FMDV inh: 11.2µM*; SARS PLP yeast: 4.6%; HCMV inh: -99.8*
